Experimental data as given in PubChem BioAssay AID1986 (Sanford-Burnham Center for Chemical Genomics, 2009).
Where “and” joins values, the source holds several entries; their conditions need not be identical. Equal entries are not always repeated. Out of some 290,000 compounds screened, about 890 (0.31%) were called active. The sample holds actives, similar compounds and a random draw of the others, so the mix is not that of the screen. No stated cut-off is given here; in the data, active means inhibition mostly above about 52% (no sharp cut-off); inactive means mostly below about 76%.

Test: inhibitors of HIV fusion peptide binding, primary screen, biochemical, uHTS, fluorescence dequenching (AID 1986)
Details: cell-free peptide binding, 30 min, stronger effect = higher value
[1] = measured here: repeat confirmation average inhibition, at 18.6 µM

Row | Compound | inhibition (at 20 µM) | inhibition [1] [%]
1 | CC(C)n1c(=O)c(C=Nc2ccc(F)cc2)c(O)n(Cc2ccco2)c1=O | 0.1% (inactive) | –
2 | O=C1N(c2cccc(Cl)c2)C(c2cccnc2)N2CCCN12 (stereo not drawn) | -0.5% (inactive) | –
3 | Cc1ccc(-n2c(O)c(C=NC3CCCC3)c(=O)[nH]c2=O)c(C)c1 | 2.6% (inactive) | –
4 | Cc1cc(/C=C2\C(=O)NC(=O)N(Cc3ccccc3Cl)C2=O)c(C)n1-c1ccc(C(=O)O)cc1 | 67.8% (inactive) | 40.6
5 | O=C1NC(=O)C(=Cc2ccc(N3CCOCC3)o2)C(=O)N1 | 127% (inactive) | –
6 | O=C1Nc2ccc(Br)cc2C(c2ccc(Cl)cc2)=NC1O (stereo not drawn) | -1.3% (inactive) | –
7 | CCn1nc(-c2cccs2)nc2c(=O)n(C)c(=O)nc1-2 | 1.6% (inactive) | –
8 | O=c1[nH]c(=O)n(-c2ccccc2F)c(O)c1/C=C1\C=Nc2ccccc21 | 20.7% (inactive) | –
9 | COC(=O)Cn1cc(C=C2C(=O)NC(=O)NC2=O)c2ccccc21 | 10% (inactive) | –
10 | CCn1cc(C=C2C(=O)N(C)C(=O)N(C)C2=O)c2ccccc21 | 6.6% (inactive) | –
11 | CC(C)(C)C(=O)c1cn(Cc2ccccc2)c2ccccc12 | -0.8% (inactive) | –
12 | CCOC(=O)c1c(C)c(P(=S)(N2CCOCC2)N2CCOCC2)n(C)c1C | -1.8% (inactive) | –
13 | COCCNC(=O)Cn1cc(/C=C2\C(=O)NC(=O)N(c3cccc(C)c3C)C2=O)c2ccccc21 | 90.2% (active) | 50.7
14 | CCOc1ccc(-n2c(O)c(/C=C3\C=Nc4ccccc43)c(=O)[nH]c2=O)cc1 | 166% (inactive) | –
15 | Cc1cc(/C=C2\C(=O)NC(=O)N(Cc3ccccc3)C2=O)c(C)n1-c1ccc(Cl)c(C(=O)O)c1 | 52.5% (active) | –
16 | O=C1NC(=O)N(c2ccccc2F)C(=O)/C1=C/c1ccc(Sc2nc3ccccc3[nH]2)o1 | 39% (inactive) | –
17 | Fc1ccc(Cn2nnnc2C(c2ccc(F)cc2)N2CC=C(c3ccc(F)cc3)CC2)cc1 (stereo not drawn) | -1.1% (inactive) | –
18 | CN1C(=O)C(=Cc2cn(CC(=O)N3CCCC3)c3ccccc23)C(=O)N(C)C1=O | 9.1% (inactive) | –
19 | CN1C(=O)/C(=C\c2ccc(N3CCCCC3)o2)C(=O)NC1=S | 151% (inactive) | –
20 | CC1Oc2cc3c(-c4c(O)cc(O)c5c(O)c6c(cc45)OC(C)C(C)C6=O)c(O)cc(O)c3c(O)c2C(=O)C1C (stereo not drawn) | 54.2% (active) | –
21 | CCN(CC)c1ccc(/C=C2\C(=O)NC(=S)N(C)C2=O)o1 | 149% (inactive) | –
22 | COc1ccc(CCNCc2cccn2C)cc1 | -1.8% (inactive) | –
23 | O=C1NC(=O)[C@]2(Cc3ccccc3N3CCN(c4ccccc4)CC32)C(=O)N1Cc1ccccc1 (stereo partly drawn) | 1.5% (inactive) | –
24 | CC(=O)c1ccc2c(c1)C1C(Cl)C(Sc3ccccc3[N+](=O)[O-])CC1C(C(=O)O)N2 (stereo not drawn) | 54.5% (inactive) | 1.3

Row | Compound | inhibition (at 20 µM) | inhibition [1] [%]
25 | CCCCCC(=O)N[C@@H](c1ccccc1)[C@@H](O)C(=O)O[C@H]1C[C@@]2(O)[C@@H](OC(=O)c3ccccc3)C3[C@](C)(C(=O)[C@H](O)C(=C1C)C2(C)C)[C@@H](OC1OCC(O)C(O)C1O)C[C@H]1OC[C@@]31OC(C)=O (stereo partly drawn) | 0% (inactive) | –
26 | O=C(COc1ccccc1)c1cn(Cc2ccccc2)c2ccccc12 | 80.8% (active) | –
27 | O=C(O)c1ccc(N=Cc2c(O)[nH]c(=O)[nH]c2=O)cc1 | 15.8% (inactive) | –
28 | CCC(=O)c1cn(Cc2ccccc2)c2ccccc12 | -1.1% (inactive) | –
29 | CCn1nc(/C=C/c2ccccc2)nc2c(=O)n(C)c(=O)nc1-2 | 1.1% (inactive) | –
30 | CCN(CC)c1ccc(C=C2C(=O)N(C)C(=S)N(C)C2=O)o1 | 91% (active) | 50.9
31 | O=C1NC(=S)N(c2ccccc2)C(=O)/C1=C/c1ccco1 | 29.6% (inactive) | –
32 | CN1C(=O)C(=Cc2ccc(Sc3ccccc3)o2)C(=O)N(C)C1=O | 15.9% (inactive) | –
33 | Cc1cc(/C=C2\C(=O)NC(=O)N(c3ccccc3)C2=O)c(C)n1-c1ccc(C(=O)O)c(Cl)c1 | 9.8% (inactive) | –
34 | Cc1ccc2c(c1Cl)NC(C(=O)O)C1CC(Sc3ccccc3[N+](=O)[O-])C(Cl)C21 (stereo not drawn) | 63% (inactive) | 28
35 | O=C1NC(=O)N(c2ccc3c(c2)OCO3)C(=O)/C1=C\c1ccc(N2CCCCC2)o1 | 112% (active) | 70.4
36 | CCN(CC)c1ccc(/C=N/c2sc3c(c2C#N)C2CCN3CC2)c(O)c1 | 120% (active) | 193
37 | O=C1NC(=O)N(c2ccc3c(c2)OCO3)C(=O)/C1=C\c1ccc(-c2ccccc2C(=O)O)o1 | 22.4% (inactive) | –
38 | CN1C(=O)/C(=C\c2ccc(N3CCCCCC3)cc2)C(=O)NC1=S | 1.7% (inactive) | –
39 | COCCNC(=O)Cn1cc(/C=C2\C(=O)NC(=O)N(c3ccccc3F)C2=O)c2ccccc21 | 159% (inactive) | –
40 | Cc1ccccc1N1C(=O)NC(=O)/C(=C/c2ccc(N3CCOCC3)o2)C1=O | 124% (active) | 80.2
41 | CCn1nc(-c2ccccc2)nc2c(=O)n(C)c(=O)nc1-2 | 80.2% (active) | 60.9
42 | O=C(O)c1cccc2c1NC(C(=O)O)C1CC(Sc3ccccc3[N+](=O)[O-])C(Cl)C21 (stereo not drawn) | 63.2% (active) | –
43 | C=CCn1c(O)c(/C=C2\C=Nc3ccccc32)c(=O)[nH]c1=O | 12.9% (inactive) | –
44 | COC(=O)N(C)c1ccc(C(O)(C(=O)OC)C(F)(F)F)cc1 (stereo not drawn) | 0% (inactive) | –
45 | CN1CCC(C)(O)C2CCCCC21 (stereo not drawn) | -1.3% (inactive) | –
46 | O=P(/C(=N/O)N1CCOCC1)(N1CCOCC1)N1CCOCC1 | 2.4% (inactive) | –
47 | COC(=O)Cn1cc(C=C2C(=O)N(C)C(=O)N(C)C2=O)c2ccccc21 | 118% (active) | 98.7
48 | CCOc1cccc(N2C(=O)/C(=C/c3ccco3)C(=O)NC2=S)c1 | 15.4% (inactive) | –

Row | Compound | inhibition (at 20 µM) | inhibition [1] [%]
49 | CCOP(=O)(OCC)C(NC(=O)C(C)C)C(Cl)(Cl)Cl (stereo not drawn) | 0.1% (inactive) | –
50 | CC1=C(C(=O)O)N2C(=O)C(NC(=O)Cc3ccccc3)C2SC1 (stereo not drawn) | 3.3% (inactive) | –
51 | CCOc1ccc(N2C(=O)NC(=O)/C(=C\c3ccc(N4CCCCC4)o3)C2=O)cc1 | 152% (inactive) | –
52 | CCOC(=O)C1C(=O)N(C)C2(C)CC1c1ccccc1O2 (stereo not drawn) | 1.4% (inactive) | –
53 | CCN1C(=O)NC(=O)/C(=C\c2cn(CC(=O)N3CCCCC3)c3ccccc23)C1=O | 92.7% (active) | –
54 | O=C1NC(=O)N(c2ccc3c(c2)OCO3)C(=O)/C1=C/c1cccs1 | 12.1% (inactive) | –
55 | CC(=O)c1c(C)n(Cc2ccccc2Cl)c2ccc(O)cc12 | -2.4% (inactive) | –
56 | Cc1ccccc1N1C(=O)NC(=O)/C(=C\c2cc(Br)c(N3CCOCC3)o2)C1=O | 147% (inactive) | –
57 | CC(=O)c1ccccc1NC(=O)C1C2CCC(O2)C1C(=O)O (stereo not drawn) | 0% (inactive) | –
58 | COc1ccc(C(=O)CC2(CC(=O)c3ccc(OC)cc3)C(=O)N(C)C(=O)N(C)C2=O)cc1 | 3.7% (inactive) | –
59 | NC(=O)c1cn(C2CCCCC2)c2ccccc2c1=O | -1.7% (inactive) | –
60 | CCOP(=O)(OCC)/C(C#N)=C/c1ccoc1 | 13.5% (inactive) | –
61 | Cc1cc(NC(=O)C(Cl)(Cl)Cl)no1 | 1% (inactive) | –
62 | O=c1[nH]c(=O)n(Cc2ccccc2)c(O)c1/C=C1\C=Nc2ccccc21 | 102% (active) | 66.2
63 | CCCCn1c(O)c(/C=C2\C=Nc3ccccc32)c(=O)[nH]c1=O | 78.2% (active) | –
64 | CCc1cc(=O)oc2c(C)c(OCC(=O)N3C[C@H]4C[C@@H](C3)c3cccc(=O)n3C4)ccc12 | 1.3% (inactive) | –
65 | CCOC(=O)Cn1cc(C=C2C(=O)N(C)C(=O)N(C)C2=O)c2ccccc21 | 58.4% (active) | 149
66 | O=c1[nH]c(=O)n(CC2CCCO2)c(O)c1/C=C1\C=Nc2ccccc21 (stereo not drawn) | 5.1% (inactive) and 14.6% (inactive) | –
67 | CCC1CCCCN1P(=O)(c1ccc(C)o1)C(C)(C)C (stereo not drawn) | 5.9% (inactive) | –
68 | O=C1NC(=O)N(c2cccc(Cl)c2)C(=O)/C1=C\c1ccc(Sc2nc3ccccc3[nH]2)o1 | 78.9% (active) | –
69 | Cc1nc2ccc(Cl)cc2c(=O)n1-c1ccc([N+](=O)[O-])cc1 | -1.1% (inactive) | –
70 | CC1CC2(O)c3no[n+]([O-])c3CCC2N1O (stereo not drawn) | 1.4% (inactive) | –
71 | O=C1NC(=O)N(c2ccc3c(c2)OCO3)C(=O)/C1=C/c1ccc(N2CCCCC2)o1 | 0.8% (inactive) | –
72 | CN1C(=O)/C(=C/c2ccc(N3CCCCCC3)o2)C(=O)NC1=S | 103% (active) | 52.7

Row | Compound | inhibition (at 20 µM) | inhibition [1] [%]
73 | O=C1NC(=O)N(c2ccc3c(c2)OCO3)C(=O)/C1=C/c1ccc(N2CCCC2)o1 | 111% (active) | 89.9
74 | CCOC(=O)C1CCN(C(C)C(=O)c2c(C)[nH]c3cc(C)ccc23)CC1 (stereo not drawn) | 8.4% (inactive) | –
75 | COCCCNC(=O)Cn1cc(/C=C2\C(=O)NC(=O)N(c3ccccc3F)C2=O)c2ccccc21 | 159% (inactive) | –
76 | O=C(O)Cn1cc(C=C2C(=O)NC(=O)NC2=O)c2ccccc21 | 4.8% (inactive) | –
77 | O=C(NCc1ccccn1)c1ccccc1Cl | -1.3% (inactive) | –
78 | CC(C)n1c(=O)c(C=Nc2ccc(Br)cc2)c(O)n(Cc2ccco2)c1=O | 66.2% (active) | –
79 | O=C(Cn1cc(C=C2C(=O)NC(=O)NC2=O)c2ccccc21)NCC1CCCO1 (stereo not drawn) | 61.4% (active) | 112
80 | N#Cc1c(/N=C/c2ccc(O)cc2O)sc2c1C1CCN2CC1 | 3% (inactive) | –
81 | CC/C(=N\NC(=O)c1ccccc1O)c1c(O)n(C2CCCCC2)c(=O)[nH]c1=O | 51.3% (inactive) | 46.2
82 | COCCNC(=O)Cn1cc(C=C2C(=O)NC(=O)NC2=O)c2ccccc21 | 43.1% (inactive) | –
83 | CCOC(=O)C1(c2ccccc2)CCN(CCC(=O)Nc2ccccc2OC)CC1 | 1.8% (inactive) | –
84 | CCOC(=O)c1cc(CC)sc1/N=C/C1C(=O)NC(=S)NC1=O | 30.8% (inactive) | –
85 | COc1ccc(-c2nc3ccc(C(=O)N4CCC5(CC4)OCCO5)cc3nc2-c2ccc(OC)cc2)cc1 | -1.1% (inactive) | –
86 | O=C1NC(=O)N(c2ccc(Cl)cc2)C(=O)/C1=C\c1ccc(Sc2nc3ccccc3[nH]2)o1 | 60.1% (inactive) | 26
87 | CC(Cc1ccccc1)[n+]1cc(/N=C(\[O-])Nc2ccccc2)on1 (stereo not drawn) | -1.8% (inactive) | –
88 | CN1CCN(c2ccccc2N)CC1 | 1.6% (inactive) | –
89 | O=C(C1c2ccccc2C(=O)N2CCc3ccccc3C12)N1CCC2(CC1)OCCO2 (stereo not drawn) | -2.3% (inactive) | –
90 | CCN(CC)C(=O)Cn1cc(C=C2C(=O)N(C)C(=O)N(C)C2=O)c2ccccc21 | 9.3% (inactive) | –
91 | Cc1ccccc1N1C(=O)/C(=C/c2ccco2)C(=O)NC1=S | 76.1% (active) | –
92 | FC(F)(F)c1ccccc1NC1=NCCCS1 | -1% (inactive) | –
93 | CC(C)Cc1nnc(NC(=O)CCC(=O)N2CCC3(CC2)OCCO3)s1 | -0.2% (inactive) | –
94 | CC(C)n1c(=O)c(C=Nc2ccc(Cl)cc2)c(O)n(Cc2ccco2)c1=O | 52.7% (inactive) | 4.1
95 | CCOC(=O)C1CCN(Cc2ccc(Cl)nc2)CC1 | -0.9% (inactive) | –
